Results published in the supplement of paper PMC10849652.
The full data set covers some 7,900 targets. This sample favours those with a hit. About 0.6% of all pairs of compound and target were hits.

How the values were obtained:
Test in all cases: log2 fold change, soluble protein after heating vs DMSO (PISA); higher = thermal stabilisation; K562 cells, 10 uM, 30 min; active = over 0.2 and 3.5 SD of the protein, either way, in both replicates (recomputed)
ZNF217 = ZNF217 (UniProt O75362)
Procedure, shortened: (§1)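 K562 cells (2×10^6 cells/mL) were treated with 10 μM compound for 30 min, and aliquots were heated for 3 min over 48°C-58°C. Pooled aliquots were extracted in PBS with 0.5% NP-40 at 4°C, and the supernatant after 21,000xg for 90 min was measured by TMTpro 16plex LC-MS/MS with channel sums equalised. Reported thermal stability, relative to control samples and from duplicates, is a log2 fold change.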

ZNF239 = ZNF239 (UniProt Q16600)
Procedure, shortened: as §1

ZNF277 = ZNF277 (UniProt Q9NRM2)
Procedure, shortened: as §1

ZNF579 = ZNF579 (UniProt Q8NAF0)
Procedure, shortened: as §1

ZNF580 = ZNF580 (UniProt Q9UK33)
Procedure, shortened: as §1

ZNF609 = ZNF609 (UniProt O15014)
Procedure, shortened: as §1

ZNF622 = ZNF622 (UniProt Q969S3)
Procedure, shortened: as §1

ZRANB2 = ZRANB2 (UniProt O95218)
Procedure, shortened: as §1

ZNF511 isoform 1 = ZNF511 isoform 1 (UniProt Q8NB15)
Procedure, shortened: as §1

ZNF512 = ZNF512 (UniProt Q96ME7)
Procedure, shortened: as §1

Measured: log2 fold change

Chain of ZNF580 (Q9UK33 whole entry, looked up): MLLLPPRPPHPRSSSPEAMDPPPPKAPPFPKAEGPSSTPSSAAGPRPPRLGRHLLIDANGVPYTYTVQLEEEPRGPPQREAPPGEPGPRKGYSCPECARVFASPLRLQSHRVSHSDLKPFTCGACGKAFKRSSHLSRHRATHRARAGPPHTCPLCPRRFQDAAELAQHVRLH
Chain of ZNF217 (O75362 whole entry, looked up): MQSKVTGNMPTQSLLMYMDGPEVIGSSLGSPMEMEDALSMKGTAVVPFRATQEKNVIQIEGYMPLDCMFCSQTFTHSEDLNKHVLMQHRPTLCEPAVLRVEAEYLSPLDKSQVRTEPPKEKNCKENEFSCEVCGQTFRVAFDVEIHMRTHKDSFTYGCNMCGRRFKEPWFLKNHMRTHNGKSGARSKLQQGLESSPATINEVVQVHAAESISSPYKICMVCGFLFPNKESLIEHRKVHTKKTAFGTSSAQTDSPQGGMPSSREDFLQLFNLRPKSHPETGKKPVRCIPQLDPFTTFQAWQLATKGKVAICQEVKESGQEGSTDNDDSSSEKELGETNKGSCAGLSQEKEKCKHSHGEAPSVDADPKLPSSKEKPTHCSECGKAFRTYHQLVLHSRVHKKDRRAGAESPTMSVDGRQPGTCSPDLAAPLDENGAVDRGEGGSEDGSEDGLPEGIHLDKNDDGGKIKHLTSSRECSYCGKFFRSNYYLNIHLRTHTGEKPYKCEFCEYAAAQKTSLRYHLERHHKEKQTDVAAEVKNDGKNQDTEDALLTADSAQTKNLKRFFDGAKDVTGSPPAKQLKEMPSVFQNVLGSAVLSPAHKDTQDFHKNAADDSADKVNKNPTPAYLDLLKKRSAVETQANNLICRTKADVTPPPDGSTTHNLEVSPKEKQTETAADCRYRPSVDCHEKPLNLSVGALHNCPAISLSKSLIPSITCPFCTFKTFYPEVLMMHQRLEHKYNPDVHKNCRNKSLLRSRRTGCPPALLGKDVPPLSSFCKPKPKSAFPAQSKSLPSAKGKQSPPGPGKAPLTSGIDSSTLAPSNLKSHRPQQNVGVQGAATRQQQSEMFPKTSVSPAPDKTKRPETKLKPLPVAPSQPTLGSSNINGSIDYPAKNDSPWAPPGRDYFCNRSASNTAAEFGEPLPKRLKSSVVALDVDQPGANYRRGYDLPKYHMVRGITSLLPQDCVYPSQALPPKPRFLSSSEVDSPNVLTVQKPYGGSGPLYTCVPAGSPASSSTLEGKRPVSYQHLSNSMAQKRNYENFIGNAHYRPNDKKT
Chain of ZNF239 (Q16600 whole entry, looked up): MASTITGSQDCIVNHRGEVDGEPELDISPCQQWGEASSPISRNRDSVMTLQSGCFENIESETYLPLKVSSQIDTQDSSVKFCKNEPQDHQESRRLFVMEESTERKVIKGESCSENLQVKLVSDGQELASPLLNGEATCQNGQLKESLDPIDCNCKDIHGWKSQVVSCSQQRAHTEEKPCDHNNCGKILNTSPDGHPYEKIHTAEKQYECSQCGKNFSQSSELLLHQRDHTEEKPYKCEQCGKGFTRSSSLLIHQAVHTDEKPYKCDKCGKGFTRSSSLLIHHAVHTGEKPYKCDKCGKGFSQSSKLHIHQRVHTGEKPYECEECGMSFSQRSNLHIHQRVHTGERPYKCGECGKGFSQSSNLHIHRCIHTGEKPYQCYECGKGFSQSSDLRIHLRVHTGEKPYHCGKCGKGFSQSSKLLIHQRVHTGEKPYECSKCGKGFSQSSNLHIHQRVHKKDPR
Chain of ZNF622 (Q969S3 whole entry, looked up): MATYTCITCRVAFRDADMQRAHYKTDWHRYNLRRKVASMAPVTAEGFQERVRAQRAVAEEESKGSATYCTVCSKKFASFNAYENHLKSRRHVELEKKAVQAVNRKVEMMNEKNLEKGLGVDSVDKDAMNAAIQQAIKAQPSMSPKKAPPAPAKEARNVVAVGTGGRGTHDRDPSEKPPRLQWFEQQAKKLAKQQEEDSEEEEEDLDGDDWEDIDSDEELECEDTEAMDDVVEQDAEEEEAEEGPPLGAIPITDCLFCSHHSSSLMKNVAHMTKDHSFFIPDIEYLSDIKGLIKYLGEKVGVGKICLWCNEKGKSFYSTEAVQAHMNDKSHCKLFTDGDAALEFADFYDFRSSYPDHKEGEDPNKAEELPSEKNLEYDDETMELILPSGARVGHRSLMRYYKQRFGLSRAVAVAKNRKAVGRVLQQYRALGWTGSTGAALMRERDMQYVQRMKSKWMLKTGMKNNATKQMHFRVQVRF
Chain of ZNF511 isoform 1 (Q8NB15 whole entry, looked up, canonical isoform): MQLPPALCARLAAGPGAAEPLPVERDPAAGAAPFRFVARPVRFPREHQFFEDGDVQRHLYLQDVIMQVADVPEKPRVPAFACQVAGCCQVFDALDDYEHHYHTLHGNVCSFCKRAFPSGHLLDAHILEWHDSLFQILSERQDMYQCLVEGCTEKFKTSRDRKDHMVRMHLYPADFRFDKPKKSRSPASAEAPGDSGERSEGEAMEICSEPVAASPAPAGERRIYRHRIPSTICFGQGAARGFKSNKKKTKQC
Chain of ZNF609 (O15014 whole entry, looked up): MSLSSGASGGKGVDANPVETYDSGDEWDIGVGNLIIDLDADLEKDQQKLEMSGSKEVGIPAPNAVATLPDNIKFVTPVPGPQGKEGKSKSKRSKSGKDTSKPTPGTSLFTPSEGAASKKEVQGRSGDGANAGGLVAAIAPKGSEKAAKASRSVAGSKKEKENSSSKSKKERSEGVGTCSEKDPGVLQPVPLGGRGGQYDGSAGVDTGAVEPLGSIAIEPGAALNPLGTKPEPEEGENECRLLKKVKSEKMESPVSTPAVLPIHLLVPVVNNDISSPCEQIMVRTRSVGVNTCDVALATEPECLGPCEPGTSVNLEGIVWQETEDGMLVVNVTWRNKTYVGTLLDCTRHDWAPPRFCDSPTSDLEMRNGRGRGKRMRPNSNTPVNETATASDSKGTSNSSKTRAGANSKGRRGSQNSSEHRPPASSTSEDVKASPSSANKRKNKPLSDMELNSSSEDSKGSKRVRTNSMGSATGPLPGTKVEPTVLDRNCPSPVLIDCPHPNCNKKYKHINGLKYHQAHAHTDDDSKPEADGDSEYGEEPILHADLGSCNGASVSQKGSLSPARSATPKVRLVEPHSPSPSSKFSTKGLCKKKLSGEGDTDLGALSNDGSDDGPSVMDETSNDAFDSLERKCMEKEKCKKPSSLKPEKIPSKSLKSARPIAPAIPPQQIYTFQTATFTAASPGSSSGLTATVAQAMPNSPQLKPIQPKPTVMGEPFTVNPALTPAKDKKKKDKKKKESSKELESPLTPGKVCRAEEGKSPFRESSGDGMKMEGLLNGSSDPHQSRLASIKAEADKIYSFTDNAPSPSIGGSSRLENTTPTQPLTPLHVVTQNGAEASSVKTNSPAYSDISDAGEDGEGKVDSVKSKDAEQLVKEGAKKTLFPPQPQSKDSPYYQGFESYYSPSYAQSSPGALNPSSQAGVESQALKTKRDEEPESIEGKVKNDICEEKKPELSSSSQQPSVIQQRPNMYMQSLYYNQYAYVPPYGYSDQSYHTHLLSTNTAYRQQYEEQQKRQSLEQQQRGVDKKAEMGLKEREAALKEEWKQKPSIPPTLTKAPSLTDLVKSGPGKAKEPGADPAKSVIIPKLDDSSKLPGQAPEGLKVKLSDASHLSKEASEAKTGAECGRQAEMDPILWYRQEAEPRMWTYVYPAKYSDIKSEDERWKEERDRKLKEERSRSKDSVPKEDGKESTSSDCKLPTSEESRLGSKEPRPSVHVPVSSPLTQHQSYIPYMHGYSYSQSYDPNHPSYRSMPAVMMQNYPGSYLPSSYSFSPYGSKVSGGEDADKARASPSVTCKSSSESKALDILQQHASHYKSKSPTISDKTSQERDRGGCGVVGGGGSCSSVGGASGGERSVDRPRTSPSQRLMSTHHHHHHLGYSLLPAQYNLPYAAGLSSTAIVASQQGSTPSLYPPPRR
Chain of ZNF579 (Q8NAF0 whole entry, looked up): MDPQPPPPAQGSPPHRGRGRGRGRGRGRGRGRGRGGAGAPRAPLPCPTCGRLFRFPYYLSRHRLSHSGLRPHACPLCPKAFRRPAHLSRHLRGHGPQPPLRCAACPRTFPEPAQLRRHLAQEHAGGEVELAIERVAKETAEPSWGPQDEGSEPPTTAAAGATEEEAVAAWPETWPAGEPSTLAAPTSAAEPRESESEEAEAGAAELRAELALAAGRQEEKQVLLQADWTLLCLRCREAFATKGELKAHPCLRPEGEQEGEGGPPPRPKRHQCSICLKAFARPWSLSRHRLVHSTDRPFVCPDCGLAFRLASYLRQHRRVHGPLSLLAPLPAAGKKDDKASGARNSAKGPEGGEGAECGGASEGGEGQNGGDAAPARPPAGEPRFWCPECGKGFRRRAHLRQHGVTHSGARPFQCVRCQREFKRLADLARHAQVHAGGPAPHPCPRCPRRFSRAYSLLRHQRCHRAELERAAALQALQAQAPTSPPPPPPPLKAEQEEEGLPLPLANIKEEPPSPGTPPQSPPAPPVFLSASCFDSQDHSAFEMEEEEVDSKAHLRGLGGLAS
Chain of ZRANB2 (O95218 whole entry, looked up): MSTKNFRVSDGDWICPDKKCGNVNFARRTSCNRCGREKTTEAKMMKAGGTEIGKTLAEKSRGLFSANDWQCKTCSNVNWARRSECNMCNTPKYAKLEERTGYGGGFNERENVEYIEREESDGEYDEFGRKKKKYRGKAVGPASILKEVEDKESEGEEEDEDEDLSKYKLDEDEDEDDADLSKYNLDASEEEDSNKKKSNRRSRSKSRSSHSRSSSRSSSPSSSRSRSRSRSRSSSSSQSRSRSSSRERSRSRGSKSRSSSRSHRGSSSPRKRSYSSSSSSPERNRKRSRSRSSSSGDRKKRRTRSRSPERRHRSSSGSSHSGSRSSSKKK

Cc1cc(SCc2sc(-c3ccc(C(F)(F)F)cc3)nc2C)ccc1OCC(=O)O
inactive: ZNF217 0.112 | ZNF239 -0.172 | ZNF277 0.152 | ZNF579 -0.009 | ZNF580 -0.301 | ZNF609 -0.134 | ZNF622 -0.009 | ZRANB2 -0.086

COC(=O)N[C@@H](C)CNc1nccc(-c2cn(C(C)C)nc2-c2cc(Cl)cc(NS(C)(=O)=O)c2F)n1 [encorafenib]
inactive: ZNF217 -0.054 | ZNF277 -0.259 | ZNF511 isoform 1 -0.03 | ZNF579 -0.187 | ZNF580 0.143 | ZNF609 -0.082 | ZNF622 0.01 | ZRANB2 -0.066

Cn1c2cc(S(C)=O)sc2c2cnn(Cc3cccc(N)c3)c(=O)c21 (centres undefined)
inactive: ZNF217 0.237 | ZNF239 0.34 | ZNF277 0.084 | ZNF579 0.008 | ZNF580 0.259 | ZNF609 0.021 | ZNF622 -0.061 | ZRANB2 -0.006

NC(=O)Nc1cc(-c2cccc(F)c2)sc1C(=O)N[C@H]1CCCNC1
inactive: ZNF217 0.016 | ZNF239 0.015 | ZNF511 isoform 1 0.007 | ZNF579 -0.008 | ZNF580 0.123 | ZNF609 0.061 | ZNF622 -0.028 | ZRANB2 0.076

C[C@H](Nc1ncnc2nc[nH]c12)c1cc2cccc(Cl)c2c(=O)n1-c1ccccc1 [duvelisib]
inactive: ZNF217 0.108 | ZNF239 0.038 | ZNF277 -0.107 | ZNF579 -0.031 | ZNF580 -0.078 | ZNF609 0.073 | ZNF622 0.065 | ZRANB2 -0.02

CON(C)C(=O)N1N=C(c2cc(F)ccc2F)S[C@@]1(CCCN)c1ccccc1 [filanesib]
inactive: ZNF217 -0.045 | ZNF239 0.051 | ZNF511 isoform 1 0.019 | ZNF579 0.181 | ZNF580 0.152 | ZNF609 0.049 | ZNF622 -0.101 | ZRANB2 0

O=C(Nc1nc2ccccc2n1CCN1CCOCC1)c1cccc([N+](=O)[O-])c1 [IRAK-1-4 Inhibitor I]
inactive: ZNF217 0.052 | ZNF239 0.154 | ZNF277 -0.346 | ZNF579 -0.096 | ZNF580 0.051 | ZNF609 -0.031 | ZNF622 0.004 | ZRANB2 -0.008

CN1CCN(c2nc(C3=C(c4c[nH]c5ccccc45)C(=O)NC3=O)c3ccccc3n2)CC1 [sotrastaurin]
inactive: ZNF217 -0.019 | ZNF239 0.144 | ZNF511 isoform 1 0.001 | ZNF579 0.014 | ZNF580 0.039 | ZNF609 0.016 | ZNF622 0.018 | ZRANB2 -0.027

CN1CCN(CCOc2cc(OC3CCOCC3)c3c(Nc4c(Cl)ccc5c4OCO5)ncnc3c2)CC1 [saracatinib]
inactive: ZNF217 -0.083 | ZNF239 0.052 | ZNF277 -0.276 | ZNF579 -0.025 | ZNF580 0.108 | ZNF609 0.047 | ZNF622 -0.005 | ZRANB2 0.044

CCn1cc(-c2ccnc3[nH]c(-c4cccc(CN(C)C)c4)cc23)c(-c2ccc(NC(=O)N(C)C)cc2)n1
inactive: ZNF217 0.036 | ZNF239 0.095 | ZNF277 0.01 | ZNF579 0.091 | ZNF580 0.092 | ZNF609 0.097 | ZNF622 -0.077 | ZRANB2 0.022

CC[C@@H]1C(=O)N(C)c2cnc(Nc3ccc(C(=O)NC4CCN(C)CC4)cc3OC)nc2N1C1CCCC1
inactive: ZNF217 0.029 | ZNF277 0.328 | ZNF511 isoform 1 -0.041 | ZNF579 -0.017 | ZNF580 0.037 | ZNF609 0.047 | ZNF622 0.069 | ZRANB2 0.022

c1cn2cc(-c3ccc4cn[nH]c4c3)nc(Nc3ccc(N4CCOCC4)cc3)c2n1 [entospletinib]
inactive: ZNF217 0.011 | ZNF277 0.031 | ZNF511 isoform 1 0.1 | ZNF579 -0.14 | ZNF580 0.004 | ZNF609 -0.111 | ZNF622 0.021 | ZRANB2 0.037

NC(=O)c1ccc2nc(-c3ccc(Oc4ccc(Cl)cc4)cc3)[nH]c2c1
inactive: ZNF217 0.015 | ZNF239 0.248 | ZNF277 -0.104 | ZNF512 -0.014 | ZNF579 0.042 | ZNF609 0.029 | ZNF622 0.007 | ZRANB2 -0.015
